Assay results reported in PubChem BioAssay.

experiment: probe aInhba binding on compound microarray – biochemical, small-molecule microarray, 635/667 nm fluorescence, primary screen (AID 1148); settings: higher = more signal;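 further: score merges 667nm spot fluorescence with signal-to-noise for antibody binding to printed compounds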

Row | SMILES | composite z-score
1 | COCCCNC(=O)[C@@H]1c2ccccc2C(=O)N(C2Cc3ccccc3C2)[C@H]1c1ccc(CO)cc1 | 0.208
2 | COc1ccc([Si](C)(C)[C@H]2[C@H](CCO)O[C@@]3(C(=O)N(Cc4ccccc4)c4ccc(N5CCOC5=O)cc43)[C@@H]2C)cc1 | 0.0756
3 | C[C@@]12COC[C@]13C=C(Br)[C@H](C2)[C@@]1(CO1)C3=O | -0.0966
4 | Nc1cc(Br)ccc1C(=O)O | -0.0719
5 | COC(=O)[C@@]1(Cc2ccccc2)[C@H]2c3cc(C(=O)N(C)C)n(CCn4cc([N+](=O)[O-])nc4C)c3C[C@H]2CN1C(=O)c1ccccc1 | -0.147
6 | C=C(/C(=C/C[C@@H](OC(C)=O)c1ccc(CO)o1)c1cc(C(=O)OC)ccc1OC)C(C)C | 0.148
7 | CC(C)C(=C=CC[C@H](O)c1cccc(OCCO)c1)CCO | -0.224
8 | C=CCN1C(=O)[C@]2(O[C@H](CCO)[C@@H]([Si](C)(C)c3ccc(OC)cc3)[C@@H]2C)c2cc(NC(=O)c3ccc(OC)cc3)ccc21 | 0.0541
9 | CC(=O)NCCCC[C@@H]1NC(=O)[C@@H]2C[C@H](C(=O)NCCCCCCN)[C@H](c3cccc(OCCO)c3)N2C1=O | -0.128
10 | CN(C)CCCCNC(=O)[C@H]1C[C@H]2C(=O)N[C@@H](CCCC[N+](C)(C)C)C(=O)N2[C@H]1c1ccc(O)cc1 | -0.179
11 | CC(C)N1CC=CC23O[C@@H]4/C=C\CCCOC(=O)C4[C@H]2C(=O)N(CCCCCCO)[C@@H]3C1=O (stereo not given in full) | -0.205
12 | O=C(CS)NCCCCCCNC(=O)[C@@H]1C[C@@H]2C(=O)NCC(=O)N2[C@@H]1c1ccc(O)cc1 | -0.293
13 | COc1ccc([Si](C)(C)[C@H]2[C@H](CCO)O[C@@]3(C(=O)N(Cc4ccccc4)c4ccc(N5C(=O)c6ccccc6Oc6ccccc65)cc43)[C@@H]2C)cc1 | -0.128
14 | NC(=O)[C@H]1[C@@H]2C(=O)O[C@@H](c3ccccc3)[C@@H](c3ccccc3)N2[C@@H](c2ccc(O)cc2)[C@]12C(=O)Nc1ccccc12 | -0.128
15 | [N-]=[N+]=NCc1ccccc1[C@@H]1OC(c2ccc(OCCCO)cc2)=N[C@]1(Cc1ccccc1)C(=O)NCCN1CCOCC1 | 0.386
16 | O=C1C2C=CC(C(O)c3ccc4c(c3)OCO4)N(Nc3ccccc3)C2C(=O)N1c1ccccc1 (stereo not given) | 0.143
17 | O=C(CS)NCCCCCNC(=O)[C@@H]1C[C@@H]2C(=O)N[C@@H](Cc3ccccc3)C(=O)N2[C@@H]1c1cccc(OCCO)c1 | -0.787
18 | NCCCCCNC(=O)[C@@H]1C[C@@H]2C(=O)N3CCC[C@H]3C(=O)N2[C@@H]1c1ccc(O)cc1 | 0.0706
19 | COc1cc(NN2C(C(O)c3ccccc3)C=CC3C(=O)N(C)C(=O)C32)cc(OC)c1OC (stereo not given) | 0.0184
20 | CC=CC(O)C1C=CC2C(=O)NC(=O)C2N1Nc1ccccn1 (stereo not given) | -0.0645
21 | COCCOC(=O)N1C(=O)[C@@]2(c3ccccc31)[C@H](c1ccccc1OCCO)N1[C@H](c3ccccc3)[C@H](c3ccccc3)OC(=O)[C@H]1[C@@H]2C(N)=O | 0.296
22 | COc1cc(NN2C(C(O)c3ccc(I)cc3)C=CC3C(=O)N(c4ccccc4)C(=O)C32)cc(OC)c1OC (stereo not given) | 0.233
23 | [N-]=[N+]=NCc1ccccc1[C@@H]1OC(c2ccc(OCCCO)cc2)=N[C@]1(Cc1ccccc1N=[N+]=[N-])C(=O)NCCN1CCOCC1 | 0.102
24 | C=C(/C(=C/C[C@H](OC(=O)c1ccncc1)c1ccccc1OCCO)c1cnc2ccccc2c1)C(C)C | 0.0471
25 | C=CCNC(=O)[C@@H]1[C@H]2C(=O)O[C@H](c3ccccc3)[C@H](c3ccccc3)N2[C@H](c2ccc(OCCO)cc2)[C@@]12C(=O)N(C(=O)OCCOC)c1ccc(C#CCCO)cc12 | -0.0521
26 | C=C[C@H](C)[C@H](OC(=O)Nc1ccc(OC)cc1)c1ccc(OCCO)cc1 | -0.314
27 | COc1ccc(C#Cc2ccc3c(c2)[C@]2(C(=O)N3)[C@H](C(=O)N3CCCCCCC3)[C@H]3C(=O)O[C@H](c4ccccc4)[C@H](c4ccccc4)N3[C@@H]2c2ccc(O)cc2)cc1 | 0.939
28 | NCCCCCNC(=O)[C@H]1C[C@H]2C(=O)N[C@@H](Cc3ccccc3)C(=O)N2[C@H]1c1ccc(O)cc1 | 0.641
29 | CC(C)c1ccc(NN2C(C(O)Cc3ccccc3)C=CC3C(=O)N(c4ccccc4)C(=O)C32)cc1 (stereo not given) | -0.152
30 | Cc1ccc(S[C@]2(C(=O)NCc3ccccc3)CC(=O)N(Cc3cc(C(F)(F)F)cc(C(F)(F)F)c3)[C@@H]2c2ccc(CO)cc2I)cc1 | -0.0523
